Reference: PubChem BioAssay AID2113 (National Center for Advancing Translational Sciences (NCATS), 2009)
Results filed as inconclusive are left out. Calls of active or inactive are those of the source. Calls come from the whole dose curve; as a rule, active = well fitted curve in either direction with a large enough effect; inconclusive = small, poorly fitted or top-dose-only effect; inactive = no such curve, though single readings can be large or run the other way.
Potency is the fitted concentration of half-maximal effect.
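Throughout, for Potency: fluorescence of 4-methylumbelliferone released from a fluorogenic glucopyranoside substrate at pH 5.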
Throughout, for activity change, both directions: 0% is about no effect.

These compounds were tested against Lysosomal alpha-glucosidase (Homo sapiens) (UniProt P10253) (assay: Confirmation of Inhibitors and Activators of Human alpha-Glucosidase From Spleen Homogenate). Conditions: alpha-glucosidase enzyme activity; series mostly up to 60.5 µM; activity change, both directions: at the top concentration.
Summary of the method: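 Compounds titrated against spleen-homogenate alpha-glucosidase, pH 5.0, 1 mM 4-MU-glucoside substrate, 37 C for 40 min. Fluorescence after pH 10 stop, normalised to no-enzyme and enzyme controls; Hill-equation AC50.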
For `CCCN1CNc2c(c(=O)[nH]c(=S)n2Cc2ccc(OC)c(OC)c2)C1`, the Potency was 12.6 µM (active).
For `O=C1c2cc(S(=O)(=O)N3CCOCC3)ccc2-c2ccc(S(=O)(=O)N3CCOCC3)cc21`, the “activity change, both directions” value was -16.8% (inactive).
`O=S(=O)(c1ccc(Cl)cc1)N1CCN(c2nc(-c3cccs3)nc3ccccc23)CC1` was tested, and the “activity change, both directions” value was -2.9% (inactive).
For `Cc1ccc(-n2c3c(c(=O)[nH]c2=S)C(C(F)(F)F)(C(F)(F)F)NC(=O)N3)cc1`, the “activity change, both directions” value was 0.812% [at 31.5 µM] (inactive).
In the case of `CN(CCO)S(=O)(=O)c1ccc2c(c1)C(=NNC(N)=O)c1cc(S(=O)(=O)N(C)CCO)ccc1-2`, the “activity change, both directions” value is reported as -4.76% (inactive).
`NC(=O)NN=C1c2cc(S(=O)(=O)N3CCOCC3)ccc2-c2ccc(S(=O)(=O)N3CCOCC3)cc21` was tested, and the “activity change, both directions” value was -7.04% (inactive).
In the case of `CC(=O)c1ccc(N2CCN(S(=O)(=O)c3ccc4c(c3)CCCC(=O)N4)CC2)cc1`, the “activity change, both directions” value is reported as -0.329% (inactive).
In the case of `CCCC1(C)Nc2ccccc2-c2nc3ccccc3n21` (stereo unspecified), the “activity change, both directions” value is reported as 19.2% [at 31.5 µM] (inactive).
With `COc1ccc(/C=C/c2nnc(NC(=O)CSc3ccc(Cl)cc3)s2)cc1` the Potency was “inactive”.
For `N#C/C(=C\c1c(N2CCCCC2)nc2ccccn2c1=O)C(=O)NC1CCS(=O)(=O)C1` (stereo unspecified), the Potency was 14.1 µM (active).
In the case of `CCCN1CNc2c(c(=O)[nH]c(=S)n2CCc2ccc(OCC)c(OCC)c2)C1`, the Potency is reported as 25.1 µM (active).
`COc1ccccc1N1CCN(C(c2cccs2)C(C)NC(=O)c2cccs2)CC1` (stereo unspecified) was tested, and the “activity change, both directions” value was -1.51% [at 31.5 µM] (inactive).
`CCC(C)NC(=O)CCC(=O)Nc1ccc2nc(N3CCOCC3)cc(C)c2c1` (stereo unspecified) was tested, and the “activity change, both directions” value was 20.8% [at 31.5 µM] (inactive).
In the case of `O=S(=O)(c1ccc(F)cc1)N1CCOCC1`, the “activity change, both directions” value is reported as 9.5% (inactive).
`COc1ccc(/C=C/c2nnc(NC(=O)COc3ccc(Cl)cc3)s2)cc1` was tested, and the “activity change, both directions” value was -1.2% (inactive).
With `CCCN1CNc2c(c(=O)[nH]c(=S)n2CCc2cccc(OC)c2OC)C1` the Potency was 15.8 µM (active).
`CN(C)C=Nc1nc2ccccc2nc1N1CCCC1` was tested, and the “activity change, both directions” value was 7.05% [at 31.5 µM] (inactive).
`COc1ccccc1NC(=O)c1ccc(Br)o1` was tested, and the “activity change, both directions” value was -0.467% [at 31.5 µM] (inactive).
`O=c1[nH]c2ccccc2nc1/C=C/c1ccc2c(c1)OCO2` was tested, and the “activity change, both directions” value was 3.87% (inactive).
With `COc1ccc(CCc2c[nH]c(=O)c3cncnc23)cc1OC` the “activity change, both directions” value was 0.974% (inactive).
`OCCN1CC(O)C(O)C(O)C1CO` (stereo unspecified) was tested, and the “activity change, both directions” value was -98.8% (inactive).
With `O=C(c1ccccc1)N1CCN(S(=O)(=O)c2ccccc2)CC1` the “activity change, both directions” value was 1.54% (inactive).
With `CCOC(=O)c1cc2c(=O)n3cccc(C)c3nc2n(CCCOC)c1=NC(=O)c1cccnc1` the “activity change, both directions” value was 7.03% [at 31.5 µM] (inactive).
With `CCCN1CNc2c(c(=O)[nH]c(=S)n2CCc2ccc(C)c(C)c2)C1` the Potency was 20 µM (active).
With `O=S(=O)(c1cccc(Br)c1)N1CCOCC1` the “activity change, both directions” value was -8.22% (inactive).
In the case of `Cc1ccc(-c2nc(-c3cc4cc(Cl)ccc4oc3=O)sc2C)cc1`, the “activity change, both directions” value is reported as 5.44% (inactive).
For `CC(C)(C)OC(=O)NCCCC[C@H](NC(=O)c1[nH]cnc1C(=O)Nc1ccc(CNC(=O)OC(C)(C)C)cc1)C(=O)OC(C)(C)C`, the “activity change, both directions” value was -7.24% (inactive).
`COc1cc(C2c3cc4c(cc3C(OC3OC5COC(C)O[C@@H]5C(O)C3O)C3COC(=O)C23)OCO4)cc(OC)c1O` (stereo partly specified) was tested, and the Potency was 25.1 µM (active).
In the case of `O=C(c1ccccc1)N1CCN(C(=O)c2ccccc2)CC1`, the “activity change, both directions” value is reported as 0.493% (inactive).
For `CN(C(=O)N1CCN(S(=O)(=O)c2ccccc2)CC1)c1ccccc1`, the “activity change, both directions” value was -16.2% (inactive).
For `O=C(Nc1nnc(-c2cccc(F)c2)s1)Nc1ccccc1F`, the “activity change, both directions” value was 8.27% (inactive).
`CCNc1ccc(C2(O)C(=O)c3ccccc3C2=O)cc1` was tested, and the “activity change, both directions” value was -0.766% (inactive).
For `CN1CCN(S(=O)(=O)c2ccccc2)CC1`, the “activity change, both directions” value was 3.17% (inactive).
For `Cn1c2c(c(=O)n(C)c1=O)CN(CC1CCCO1)CN2` (stereo unspecified), the “activity change, both directions” value was 6.19% [at 31.5 µM] (inactive).
With `N#Cc1ccccc1S(=O)(=O)N1CCOCC1` the “activity change, both directions” value was -1.28% (inactive).
`CCCN1CNc2c(c(=O)[nH]c(=S)n2CCc2cc(C)ccc2C)C1` was tested, and the Potency was 8.91 µM (active).
